Laboratory results published in PubChem BioAssay.
The source made the active and inactive calls.

Legend:
[1] = tested on: Plasmodium falciparum Sir2 (PF13_0152, Sir2A); assay: pfSir2 binders on small-molecule microarrays, primary screen, biochemical, small-molecule microarray, 635 nm fluorescence (AID 1098); settings: small-molecule microarray binding, fluorescence 635 nm; higher = more signal;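 further: score merges spot fluorescence intensity with its signal-to-noise ratio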
[2] = small-molecule microarray binders of probe aDKK1, primary screen, biochemical, biotinylated probe, 635/667 nm fluorescence (AID 1099); settings: higher = more signal;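 further: score merges 667nm spot fluorescence with signal to noise across triplicate slides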
[3] = small-molecule microarray binders of probe aCHRDL2, primary screen, biochemical, biotinylated probe, 635/667 nm fluorescence (AID 1100); settings: higher = more signal
[4] = splicing luciferase reporter signal modulators, primary screen, spliceosome inhibition project, cell-based, HEK293, splice +/- reporter (AID 1101); settings: luminescence, 24 h, higher = more signal, called active from +8 up or from −8 down;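 further: HEK293 cells carrying a splicing-competent luciferase reporter gene; test concentration not given here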
[5] = biological target: Fibroblast growth factor 10 (Homo sapiens) (UniProt O15520); assay: FGF10 binders on small-molecule microarrays, primary screen, biochemical, small-molecule microarray, 635 nm fluorescence (AID 1102); settings: FGF10 binding, fluorescence 635 nm, higher = more signal
[6] = tested on: glycogen synthase kinase-3 (GSK3A per assay name; protocol says GSK3B); assay: GSK3 binders on small-molecule microarrays, primary screen, biochemical, small-molecule microarray, 635 nm fluorescence, GSK3A (AID 1103); settings: small-molecule microarray binding, fluorescence 635 nm; higher = more signal; further: the record names both GSK3A and GSK3B
[7] = biological target: Epidermal growth factor receptor (Homo sapiens) (UniProt P00533); assay: EGFR binders on small-molecule microarrays, primary screen, biochemical, small-molecule microarray, 635 nm fluorescence (AID 1104); settings: EGFR binding, higher = more signal;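 further: score merges 667 nm emission intensity with spot signal to noise over triplicate slides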
[8] = biological target: Follistatin-related protein 3 (Homo sapiens) (UniProt O95633); assay: FSTL3 binders on small-molecule microarrays, primary screen, biochemical, small-molecule microarray, 635 nm fluorescence (AID 1105); settings: FSTL3 binding, higher = more signal;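 further: score merges emission near 667 nm and signal to noise per printed spot across three slides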
[9] = biological target: Dickkopf-related protein 1 (Homo sapiens) (UniProt O94907); assay: DKK1 binders on small-molecule microarrays, primary screen, biochemical, small-molecule microarray, 635 nm fluorescence scan (AID 1106); settings: DKK1 binding, higher = more signal;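 further: score merges emission near 667 nm with signal to noise over three replicate slides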
[10] = tested on: Inhibin beta A chain (activin A); assay: INHBA (activin A) binders on microarrays, primary screen, biochemical, small-molecule microarray, 635 nm fluorescence scan (AID 1107); settings: small-molecule microarray binding, higher = more signal;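 further: mouse activin A protein probed at 4.33 µg/mL on printed slides; score merges bound-protein fluorescence near 667 nm with spot signal-to-noise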
[11] = tested on: Human papillomavirus type 1a protein E7 (residues 44-93); assay: HPV1a E7 fragment binders on microarrays, primary screen, biochemical, small-molecule microarray, residues 44-93, 635 nm fluorescence (AID 1108); settings: small-molecule microarray binding, fluorescence 635 nm; higher = more signal;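 further: E7 fragment applied at 1 µg/mL in TBST for 1 h at 4 C; score combines spot fluorescence with its signal to noise ratio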
[12] = modulators of HCV replicon luciferase signal, primary screen, HCV replication inhibitor project, Huh7 cells, luciferase reporter (AID 1109); settings: 48 h, higher = more signal;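 further: huh7 hepatoma cells harbouring a luciferase neomycin HCV replicon reporter; luciferase luminescence as measure of HCV replicon replication; test concentration not given here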
[13] = biological target: Left-right determination factor 2 (Homo sapiens) (UniProt O00292); assay: LEFTY2 binders on small-molecule microarrays, primary screen, biochemical, small-molecule microarray, 635 nm fluorescence scan (AID 1110); settings: LEFTY2 binding, higher = more signal
[14] = biological target: Calmodulin-1 (Homo sapiens) (UniProt P0DP23); assay: CALM1 binders on microarrays, EGTA buffer, profiling panel, biochemical, small-molecule microarray, Cy5-labelled CALM1 (AID 1111); settings: Cy5-CALM1 binding fluorescence, higher = more signal;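 further: labelled calmodulin applied in Tris saline Tween buffer holding calcium plus EGTA and DTT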
[15] = biological target: Calmodulin-1 (Homo sapiens) (UniProt P0DP23); assay: calcium-bound CALM1 binders on microarrays, profiling panel, artefact control for SMM control-protein annotation, biochemical, small-molecule microarray, Cy5-labelled CALM1, plus calcium (AID 1112); settings: Cy5-CALM1 binding fluorescence, higher = more signal;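 further: score merges spot fluorescence with signal to noise from triplicate slides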
[16] = small-molecule microarray binders of probe aWnt5a, primary screen, biochemical, biotinylated probe, 635/667 nm fluorescence (AID 1113); settings: higher = more signal;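 further: score merges 667 nm fluorescence intensity with signal-to-noise per printed feature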
[17] = small-molecule microarray binders of probe aShh, primary screen, biochemical, biotinylated probe, 635/667 nm fluorescence (AID 1114); settings: higher = more signal;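 further: probe is biotin-labelled aShh protein from a stem cell growth factor screen; measures binding of labelled protein to compounds printed on the slide; score merges feature fluorescence at 667 nm with signal-to-noise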
[18] = small-molecule microarray binders of probe aNog, primary screen, biochemical, biotinylated probe, 635/667 nm fluorescence (AID 1115); settings: higher = more signal;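 further: probe is biotinylated aNog protein used at 0.15 µg/mL for 1 h at 4 C; z-score combines 667 nm fluorescence of each spot with its signal to noise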
[19] = biological target: Torsin-1A-interacting protein 1 (Homo sapiens) (UniProt Q5JTV8); assay: LAP1 binders from COS7 cell lysate, primary screen, small-molecule microarray, 635/667 nm fluorescence (AID 1116); settings: COS7-hLAP1 lysate binding, 635 nm fluorescence, higher = more signal
[20] = biological target: Alpha-bungarotoxin (Bungarus multicinctus) (UniProt P60615); assay: alpha-bungarotoxin binders on microarray, profiling panel, artefact control for SMM control protein annotation, biochemical, small-molecule microarray, Alexa647 label, 635/667 nm fluorescence (AID 1117); settings: alpha-BTX-A647 binding fluorescence, higher = more signal
Alpha-bungarotoxin (Bungarus multicinctus), sequence (P60615 whole entry, looked up): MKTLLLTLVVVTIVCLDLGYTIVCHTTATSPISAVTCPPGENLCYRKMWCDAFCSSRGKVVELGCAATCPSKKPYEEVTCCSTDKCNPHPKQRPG

Dickkopf-related protein 1 (Homo sapiens), sequence (O94907 whole entry, looked up): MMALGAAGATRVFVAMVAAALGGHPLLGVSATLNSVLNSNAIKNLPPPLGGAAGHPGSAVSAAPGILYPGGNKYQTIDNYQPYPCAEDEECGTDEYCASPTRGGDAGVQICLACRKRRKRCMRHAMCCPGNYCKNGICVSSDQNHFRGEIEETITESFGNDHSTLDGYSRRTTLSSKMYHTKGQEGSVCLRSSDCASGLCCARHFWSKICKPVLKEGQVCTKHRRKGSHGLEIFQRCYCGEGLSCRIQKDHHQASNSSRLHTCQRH
Epidermal growth factor receptor (Homo sapiens), sequence (P00533 whole entry, looked up): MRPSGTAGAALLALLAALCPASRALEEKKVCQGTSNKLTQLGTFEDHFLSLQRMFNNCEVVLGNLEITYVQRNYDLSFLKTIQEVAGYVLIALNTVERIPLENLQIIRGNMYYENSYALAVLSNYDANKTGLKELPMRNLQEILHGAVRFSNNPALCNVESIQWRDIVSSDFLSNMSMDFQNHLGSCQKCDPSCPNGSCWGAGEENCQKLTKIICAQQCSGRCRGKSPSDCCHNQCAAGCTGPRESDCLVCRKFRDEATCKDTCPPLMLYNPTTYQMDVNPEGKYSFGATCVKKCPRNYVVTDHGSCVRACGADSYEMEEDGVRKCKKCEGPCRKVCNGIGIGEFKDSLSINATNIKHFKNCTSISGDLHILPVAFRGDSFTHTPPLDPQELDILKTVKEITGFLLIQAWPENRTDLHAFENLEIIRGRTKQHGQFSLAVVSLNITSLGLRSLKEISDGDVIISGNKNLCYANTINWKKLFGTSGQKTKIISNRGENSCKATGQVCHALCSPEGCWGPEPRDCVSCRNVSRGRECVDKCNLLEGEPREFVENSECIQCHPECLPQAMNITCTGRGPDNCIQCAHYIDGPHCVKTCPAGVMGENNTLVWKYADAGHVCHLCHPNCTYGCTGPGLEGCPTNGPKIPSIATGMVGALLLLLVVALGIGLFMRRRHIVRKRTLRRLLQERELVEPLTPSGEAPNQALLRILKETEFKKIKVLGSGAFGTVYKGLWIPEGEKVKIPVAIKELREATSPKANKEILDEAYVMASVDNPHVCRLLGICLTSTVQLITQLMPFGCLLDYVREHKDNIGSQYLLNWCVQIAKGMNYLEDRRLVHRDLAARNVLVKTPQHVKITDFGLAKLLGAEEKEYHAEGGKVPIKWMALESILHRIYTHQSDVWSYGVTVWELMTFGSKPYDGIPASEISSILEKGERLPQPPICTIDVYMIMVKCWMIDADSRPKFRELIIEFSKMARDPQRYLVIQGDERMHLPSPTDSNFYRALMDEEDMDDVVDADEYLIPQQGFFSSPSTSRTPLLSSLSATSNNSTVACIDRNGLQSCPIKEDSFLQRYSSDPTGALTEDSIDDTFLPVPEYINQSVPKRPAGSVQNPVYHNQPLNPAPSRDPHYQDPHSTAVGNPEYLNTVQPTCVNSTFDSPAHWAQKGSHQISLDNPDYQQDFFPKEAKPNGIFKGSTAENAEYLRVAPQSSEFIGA
Left-right determination factor 2 (Homo sapiens), sequence (O00292 whole entry, looked up): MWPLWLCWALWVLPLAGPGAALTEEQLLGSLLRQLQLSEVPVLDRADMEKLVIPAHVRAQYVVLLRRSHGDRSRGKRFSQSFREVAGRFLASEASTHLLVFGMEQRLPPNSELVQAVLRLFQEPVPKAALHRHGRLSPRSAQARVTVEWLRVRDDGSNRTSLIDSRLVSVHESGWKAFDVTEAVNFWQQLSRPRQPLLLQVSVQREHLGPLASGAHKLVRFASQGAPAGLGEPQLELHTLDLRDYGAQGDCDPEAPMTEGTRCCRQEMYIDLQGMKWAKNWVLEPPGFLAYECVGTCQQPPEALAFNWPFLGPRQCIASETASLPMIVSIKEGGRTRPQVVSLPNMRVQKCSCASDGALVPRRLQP
Torsin-1A-interacting protein 1 (Homo sapiens), sequence (Q5JTV8 whole entry, looked up): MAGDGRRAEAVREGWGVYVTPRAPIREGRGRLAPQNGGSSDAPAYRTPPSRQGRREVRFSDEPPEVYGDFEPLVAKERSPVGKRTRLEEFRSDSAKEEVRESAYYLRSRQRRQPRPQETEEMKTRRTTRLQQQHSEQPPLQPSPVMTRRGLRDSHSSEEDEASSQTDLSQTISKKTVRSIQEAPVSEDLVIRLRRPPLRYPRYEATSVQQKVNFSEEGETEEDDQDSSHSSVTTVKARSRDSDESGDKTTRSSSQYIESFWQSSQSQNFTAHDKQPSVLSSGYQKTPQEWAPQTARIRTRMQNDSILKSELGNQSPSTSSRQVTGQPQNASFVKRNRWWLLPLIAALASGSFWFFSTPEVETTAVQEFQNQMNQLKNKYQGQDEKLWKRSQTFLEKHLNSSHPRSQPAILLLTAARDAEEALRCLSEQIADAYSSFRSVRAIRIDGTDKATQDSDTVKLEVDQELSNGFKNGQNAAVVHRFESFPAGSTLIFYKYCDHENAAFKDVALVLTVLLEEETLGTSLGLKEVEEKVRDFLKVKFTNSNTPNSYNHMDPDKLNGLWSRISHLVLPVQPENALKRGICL
Fibroblast growth factor 10 (Homo sapiens), sequence (O15520 whole entry, looked up): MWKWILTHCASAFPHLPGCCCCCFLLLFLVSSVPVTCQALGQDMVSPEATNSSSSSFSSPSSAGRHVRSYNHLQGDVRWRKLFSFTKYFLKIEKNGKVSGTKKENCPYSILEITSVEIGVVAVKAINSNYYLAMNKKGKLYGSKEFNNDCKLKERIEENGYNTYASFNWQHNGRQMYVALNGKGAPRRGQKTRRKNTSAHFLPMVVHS
Follistatin-related protein 3 (Homo sapiens), sequence (O95633 whole entry, looked up): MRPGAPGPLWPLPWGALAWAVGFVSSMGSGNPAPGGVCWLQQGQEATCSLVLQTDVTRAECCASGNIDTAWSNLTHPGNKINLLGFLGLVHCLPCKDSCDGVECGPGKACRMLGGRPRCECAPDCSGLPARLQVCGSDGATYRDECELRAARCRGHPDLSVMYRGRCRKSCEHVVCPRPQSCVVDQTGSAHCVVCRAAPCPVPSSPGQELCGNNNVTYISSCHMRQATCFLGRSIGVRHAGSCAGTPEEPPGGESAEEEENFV

SMILES | composite z-score [1] | composite z-score [2] | composite z-score [3] | z-score [4] | composite z-score [5] | composite z-score [6] | composite z-score [7] | composite z-score [8] | composite z-score [9] | composite z-score [10] | composite z-score [11] | z-score [12] | composite z-score [13] | composite z-score [14] | composite z-score [15] | composite z-score [16] | composite z-score [17] | composite z-score [18] | composite z-score [19] | composite z-score [20]
CCCCCCc1nc(C2CC2)c(C)c2c1[Si](C(C)C)(C(C)C)OC2 | -0.192 | -0.124 | 0.109 | -3.06 (inactive) | -0.391 | -0.562 | 0.138 | -0.127 | 0.438 | 1.54 | -0.497 | 0.127 | -0.127 | -0.682 | -0.111 | -0.124 | -0.0146 | -0.353 | -0.147 | 0.342
C[C@H]1COC(=O)[C@@H]2CCCN2C(=O)[C@@H](C)COC(=O)[C@@H]2CCCN2C1=O | -0.0175 | -0.37 | -0.675 | -0.0582 (inactive) | 0.419 | -0.295 | 0.514 | -0.0914 | 0.563 | -0.0885 | -0.663 | -0.004 | 0.417 | -0.835 | -1.09 | -0.124 | -0.0626 | -0.367 | -0.392 | -0.394
C=CCNC(=O)[C@@H]1[C@H]2C(=O)O[C@H](c3ccccc3)[C@H](c3ccccc3)N2[C@H](c2ccc(OCCO)cc2)[C@@]12C(=O)N(C(=O)OCCOC)c1ccc(C#CC3(O)CCCCCC3)cc12 | 1.12 | 0.342 | 0.375 | -0.929 (inactive) | 0.325 | 0.871 | 0.432 | 0.702 | 0.125 | 1.34 | 0.692 | -2.29 | 0.507 | 1.82 | 1.11 | 0.0267 | 0.293 | 0.166 | 1.2 | 1.97
O=C(N1CCCCC1)[C@@]1(CCS(=O)(=O)c2ccccc2)N=C(c2ccc(OCCCO)cc2)O[C@H]1c1ccccc1 | 0.332 | 0.653 | 0.896 | -0.372 (inactive) | 1.27 | 0.811 | -0.162 | 0.598 | -0.42 | 0.356 | 1.48 | -3.07 | -0.197 | -0.215 | -0.688 | 0.212 | 0.427 | -0.133 | 1.77 | -0.0166
C=C[C@H](OC)[C@@H](OC(=O)Nc1ccc(SC)cc1)c1ccc(O)c(F)c1 | 1.03 | -0.145 | 0.0453 | -1.97 (inactive) | 1.01 | 0.0309 | -0.133 | 0.264 | -0.39 | -0.433 | 0.998 | 3.8 | -0.367 | 0.0665 | -0.0093 | -0.0486 | 0.0008 | -0.443 | 1.31 | 0.358
